The values that follow come from PubChem BioAssay (Tox21).

In assay [1] the target is Peroxisome proliferator-activated receptor delta (Homo sapiens) (UniProt Q03181). As to the kind of experiment: qHTS assay to identify small molecule agonists of the peroxisome proliferator-activated receptor delta (PPARd) signaling pathway (AID 743212; calls by dose curve). The essentials: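 Read-out: beta-lactamase FRET fluorescence after 2 h room-temperature incubation with LiveBLAzer B/G substrate. Cells were HEK293H carrying a UAS-bla reporter for PPARd, treated at 37 C with DMSO-dissolved compounds.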
For orientation: qHTS replaces the single test concentration by a dilution series.

Assay [2] has the same target. As to the kind of experiment: qHTS assay to identify small molecule antagonists of the peroxisome proliferator-activated receptor delta (PPARd) signaling pathway (AID 743215; active means well fitted inhibition curve with a large enough effect in the signal ratio in the repeat runs, not every such curve was filed as active; the % refers to the signal ratio;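 further: cells stimulated with agonist L165041 at 300 nM final during compound exposure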; further: potency means the concentration at half of the fitted maximal effect). The essentials:
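Cells: HEK293H with a UAS-driven beta-lactamase reporter responsive to PPARd. Compounds were co-added with L165041 (300 nM, final) and incubated 17 h at 37 C before a 2 h room-temperature FRET substrate step and fluorescence reading.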

A short description of assay [3]: qHTS assay to identify small molecule agonists of the farnesoid-X-receptor (FXR) signaling pathway - cell viability counter screen (AID 743218). Further: nearly all actives have a fitted effect of over 45% in size. Further: potency means the concentration at half of the fitted maximal effect. The method in brief: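 Cells were seeded, left 5 h at 37 C and 5% CO2, then dosed with compound in DMSO for 16 h. After the beta-lactamase FRET read, CellTiter-Glo was added and luminescence measured 30 min later.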
Assay [4] in a line: qHTS assay to identify small molecule antagonists of the farnesoid-X-receptor (FXR) signaling pathway - cell viability counter screen (AID 743221; active means well fitted cell-killing curve with a large enough effect in the repeat runs, not every such curve was filed as active; further: nearly all actives have a fitted effect of over 50% in size; further: potency means the concentration at half of the fitted maximal effect). The essentials:
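HEK 293T FXR-bla cells, 5 h pre-incubation; compound + CDCA 50 uM final, 16 h, 37 C; beta-lactamase FRET read first, then CellTiter-Glo luminescence, 30 min RT.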

The target of assay [5] is Vitamin D3 receptor (Homo sapiens) (UniProt P11473). As to the kind of experiment: qHTS assay to identify small molecule agonists of the vitamin D receptor (VDR) signaling pathway (AID 743222; calls by dose curve). The essentials: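 Cells carrying a VDR-driven beta-lactamase reporter are seeded at 2,000 per well and rested 4 h. Compounds in DMSO are added for 16 h at 37C, and FRET substrate fluorescence is measured after 2 h at room temperature.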

A short description of assay [6]: qHTS assay to identify small molecule agonists of the NFkB signaling pathway - cell viability counter screen (AID 1159515; calls by dose curve; further: nearly all actives have a fitted effect of over 55% in size; further: potency means the concentration at half of the fitted maximal effect). The essentials:
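Cells are seeded (2,000 NFkB-bla ME-180 per well), rested overnight, and dosed with DMSO-dissolved compounds for 5 hr at 37 C. Viability is then read by CellTiter-Glo luminescence after 30 min at room temperature.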

Assay [7] in a line: qHTS assay to identify small molecule agonists of the endoplasmic reticulum stress response signaling pathway - cell viability counter screen (AID 1159517; calls by dose curve; further: nearly all actives have a fitted effect of over 50% in size; further: potency means the concentration at half of the fitted maximal effect). The essentials: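 Steps: seed 1,500 ESRE-bla HeLa cells per well; incubate overnight at 37 C, 5% CO2; add compounds in DMSO for 5 hr; run FRET substrate 2 hr RT; add CellTiter-Glo, wait 30 min, read luminescence.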
The nature of assay [8]: qHTS assay to identify small molecule antagonists of the retinoid-related orphan receptor gamma (ROR-gamma) signaling pathway - cell viability counter screen (AID 1159520). Further: nearly all actives have a fitted effect of over 50% in size. Further: potency means the concentration at half of the fitted maximal effect. The method in brief:
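Tet-on ROR gamma CHO cells were given compounds for 2 hr, then doxycycline hyclate at 1 uM final, and incubated 16 hr at 37 C. Viability was measured as ATP content by CellTiter-Glo luminescence.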

In assay [9] the target is Nuclear receptor ROR-gamma (Homo sapiens) (UniProt P51449). The experiment in a line: qHTS assay to identify small molecule antagonists of the retinoid-related orphan receptor gamma (ROR-gamma) signaling pathway (AID 1159521; further: nearly all actives have a fitted effect of over 50% in size; further: potency means the concentration at half of the fitted maximal effect). The essentials: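 Luminescence readout (ONE-Glo, 30 min RT) after 16 h doxycycline induction; loss of signal scored as antagonism. CHO cells with TET-inducible RORγ and RORE-LUC reporter; compounds added 2 h before 1 uM final doxycycline.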

A short description of assay [10]: qHTS assay to identify small molecule agonists of the AP-1 signaling pathway - cell viability counter screen (AID 1159525; calls by dose curve; further: nearly all actives have a fitted effect of over 55% in size; further: potency means the concentration at half of the fitted maximal effect). The essentials:
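Same-well cytotoxicity counter screen of the Tox21 10K library in ME-180 cells. The readout is ATP-dependent luminescence after 5 h compound treatment. Data are normalised to DMSO and tetra n-octyl ammonium bromide controls.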

The nature of assay [11]: qHTS assay to identify small molecule antagonists of the peroxisome proliferator-activated receptor delta (PPARd) signaling pathway - cell viability counter screen (AID 743213). Further: nearly all actives have a fitted effect of over 50% in size. Further: potency means the concentration at half of the fitted maximal effect. The method in brief: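 Same-well viability: cells pre-incubated 5 h, dosed with compound plus 300 nM L165041, kept 17 h at 37 C, FRET substrate 2 h RT, then CellTiter-Glo 30 min RT and luminescence.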

Assay [12] is described as follows: qHTS assay to identify small molecule agonists of the vitamin D receptor (VDR) signaling pathway - cell viability counter screen (AID 743224). Further: nearly all actives have a fitted effect of over 50% in size. Further: potency means the concentration at half of the fitted maximal effect. The method in brief:
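Cells: VDR-bla, 2,000/well, settled 4 h. Treatment: compounds in DMSO, 16 h, 37C/5% CO2. Readout: CellTiter-Glo luminescence after 30 min RT.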

Assay [13] is described as follows: qHTS assay to identify small molecule antagonists of the vitamin D receptor (VDR) signaling pathway - cell viability counter screen (AID 743225). Further: nearly all actives have a fitted effect of over 50% in size. Further: potency means the concentration at half of the fitted maximal effect. The essentials:
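Viability counter screen run in the same wells as the beta-lactamase reporter assay: HEK 293T VDR-UAS-bla cells, 16 h compound exposure at 37C with 3 nM (final) 1-alpha,25-dihydroxyvitamin D3. CellTiter-Glo luminescence, 30 min, room temperature.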

Assay [14] can be described thus: qHTS assay to identify small molecule agonists of the RXR signaling pathway - cell viability counter screen (AID 1159529). Further: nearly all actives have a fitted effect of over 50% in size. Further: potency means the concentration at half of the fitted maximal effect. The essentials:
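Luminescence from CellTiter-Glo (30 min, RT) measured viability in the same wells as the beta-lactamase reporter readout. Cells: GeneBLAzer RXR-alpha HEK 293T, 2% charcoal-stripped FBS. Compound exposure 16 hr, 37 C.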

Assay [15] deals with Bile acid receptor (Homo sapiens) (UniProt Q96RI1). The experiment in a line: qHTS assay to identify small molecule antagonists of the farnesoid-X-receptor (FXR) signaling pathway (AID 743217; active means well fitted inhibition curve with a large enough effect in the signal ratio in the repeat runs, not every such curve was filed as active; the % refers to the signal ratio). The essentials:
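Cells carrying a UAS-driven beta-lactamase reporter (GeneBLAzer FXR-UAS-bla HEK 293T) were plated and rested 5 h at 37 °C. Compounds in DMSO were added alongside chenodeoxycholic acid agonist at 50 uM final and left 16 h at 37 °C before FRET substrate readout.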

For assay [16] the target is unchanged. As to the kind of experiment: qHTS assay to identify small molecule agonists of the farnesoid-X-receptor (FXR) signaling pathway (AID 743220; active means well fitted activation curve with a large enough effect in the signal ratio in the repeat runs, not every such curve was filed as active; the % refers to the signal ratio). The essentials:
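FXR-UAS-bla HEK 293T cells carrying a UAS-driven beta-lactamase reporter were plated for 5 h at 37C/5% CO2, then exposed to DMSO-dissolved Tox21 10K compounds for 16 h at 37C. A LiveBLAzer B/G FRET substrate was loaded for 2 h at room temperature before fluorescence reading.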

The nature of assay [17]: qHTS assay to identify small molecule agonists of the AP-1 signaling pathway (AID 1159526; calls by dose curve).
Assay [18] deals with Retinoic acid receptor RXR-alpha (Homo sapiens) (UniProt P19793). The experiment in a line: qHTS assay to identify small molecule agonists of the RXR signaling pathway (AID 1159527; calls by dose curve; further: nearly all actives have a fitted effect of over 35% in size). The method in brief:
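Agonist mode; 9-cis retinoic acid positive control. HEK 293T UAS-bla reporter cells, 2% charcoal-stripped FBS, 16 hr compound exposure at 37 C/5% CO2. LiveBLAzer B/G FRET substrate 2 hr RT; ex 405, em 460/530 nm.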

Inconclusive results are not listed. The source made the active and inactive calls. Unless noted, the call rests on the fitted dose curve; in most records, active means well fitted curve in the direction sought with a large enough effect in the repeat runs; inconclusive means weak or mixed curves; inactive means no such curve, though single readings can be large; an effect the other way counts as inactive or inconclusive.

Peroxisome proliferator-activated receptor delta (Homo sapiens), sequence (Q03181 whole entry, looked up): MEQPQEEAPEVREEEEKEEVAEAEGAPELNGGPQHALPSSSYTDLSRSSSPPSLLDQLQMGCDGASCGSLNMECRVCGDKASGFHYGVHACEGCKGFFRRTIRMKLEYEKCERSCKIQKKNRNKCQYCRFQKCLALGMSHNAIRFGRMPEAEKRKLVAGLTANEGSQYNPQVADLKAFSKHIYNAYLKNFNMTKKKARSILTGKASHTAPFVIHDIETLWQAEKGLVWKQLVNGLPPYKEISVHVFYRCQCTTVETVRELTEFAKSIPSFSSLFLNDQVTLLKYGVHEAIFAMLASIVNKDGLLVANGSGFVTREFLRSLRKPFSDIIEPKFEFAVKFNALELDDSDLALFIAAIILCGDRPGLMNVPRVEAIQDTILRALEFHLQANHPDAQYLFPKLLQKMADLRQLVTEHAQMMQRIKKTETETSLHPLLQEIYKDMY
Bile acid receptor (Homo sapiens), sequence (Q96RI1 whole entry, looked up): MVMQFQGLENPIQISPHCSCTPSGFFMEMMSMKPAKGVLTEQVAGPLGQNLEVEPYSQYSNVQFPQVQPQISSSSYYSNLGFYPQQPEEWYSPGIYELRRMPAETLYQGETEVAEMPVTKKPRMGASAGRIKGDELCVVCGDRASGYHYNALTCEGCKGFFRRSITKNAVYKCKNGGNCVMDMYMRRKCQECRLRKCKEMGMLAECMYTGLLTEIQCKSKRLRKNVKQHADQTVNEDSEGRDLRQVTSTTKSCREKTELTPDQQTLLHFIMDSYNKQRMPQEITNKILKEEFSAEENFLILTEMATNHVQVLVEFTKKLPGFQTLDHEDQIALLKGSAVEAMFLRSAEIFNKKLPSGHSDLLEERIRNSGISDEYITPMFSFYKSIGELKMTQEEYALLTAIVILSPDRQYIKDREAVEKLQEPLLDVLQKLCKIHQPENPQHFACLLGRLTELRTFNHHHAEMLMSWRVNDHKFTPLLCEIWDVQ
Retinoic acid receptor RXR-alpha (Homo sapiens), sequence (P19793 whole entry, looked up): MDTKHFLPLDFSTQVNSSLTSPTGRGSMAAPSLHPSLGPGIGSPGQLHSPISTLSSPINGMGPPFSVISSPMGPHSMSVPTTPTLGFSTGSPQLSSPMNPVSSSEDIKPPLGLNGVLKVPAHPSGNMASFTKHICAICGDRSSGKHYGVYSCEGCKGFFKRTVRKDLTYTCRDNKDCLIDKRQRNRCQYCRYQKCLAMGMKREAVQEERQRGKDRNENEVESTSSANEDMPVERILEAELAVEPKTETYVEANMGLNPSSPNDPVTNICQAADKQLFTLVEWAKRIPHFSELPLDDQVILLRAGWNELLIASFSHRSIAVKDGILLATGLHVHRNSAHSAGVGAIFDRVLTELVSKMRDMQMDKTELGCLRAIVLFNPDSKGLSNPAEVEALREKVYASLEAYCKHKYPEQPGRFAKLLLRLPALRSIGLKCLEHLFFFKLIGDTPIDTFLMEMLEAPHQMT
Vitamin D3 receptor (Homo sapiens), sequence (P11473 whole entry, looked up): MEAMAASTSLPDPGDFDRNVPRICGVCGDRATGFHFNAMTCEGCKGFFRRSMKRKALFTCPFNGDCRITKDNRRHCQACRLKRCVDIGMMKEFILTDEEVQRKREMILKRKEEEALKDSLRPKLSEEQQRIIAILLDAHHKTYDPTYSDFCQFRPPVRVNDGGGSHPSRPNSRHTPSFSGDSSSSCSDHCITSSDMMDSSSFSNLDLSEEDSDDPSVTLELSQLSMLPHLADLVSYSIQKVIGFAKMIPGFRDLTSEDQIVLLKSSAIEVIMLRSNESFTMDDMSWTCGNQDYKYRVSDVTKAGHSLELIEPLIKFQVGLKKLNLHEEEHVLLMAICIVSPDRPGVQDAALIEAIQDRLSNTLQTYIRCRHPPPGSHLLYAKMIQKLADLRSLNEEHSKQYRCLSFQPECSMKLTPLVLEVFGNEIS

For `CNCc1cc(F)ccc1Oc1ccc(Cl)c(Cl)c1`, the Potency entry in assay [1], in assay [2], in assay [4], in [5], in assay [6] and in assay [7] was “inactive” each time. Moreover, the Potency result in assay [8] and in assay [10] was “inactive” each time. In addition, the Potency in assay [3] is 49 µM (active); in assay [9], 34.4 µM (active).

Regarding `CCCCc1oc2ccc(NS(C)(=O)=O)cc2c1C(=O)c1ccc(OCCCN(CCCC)CCCC)cc1`, the Potency was 23.7 µM (active) in assay [11]; 26.6 µM (active) in assay [3]; 26.6 µM (active) in [12]; 23.9 µM (active) in assay [13]; 26.8 µM (active) in [6]; 21.3 µM (active) in assay [7]. In addition, the Potency in [8] was 26.6 µM (active); in [9] it was 23.7 µM (active); in [10], 19 µM (active); in assay [14] it was 9.52 µM (active).

Take `Oc1cccc2cc3cccc(O)c3c(O)c12`: the Potency entry in assay [1], in assay [11], in [15], in assay [16], in [4] and in assay [12] was “inactive” in each case. Further, the Potency result in assay [13], in assay [6], in assay [7], in [8], in assay [9] and in assay [14] was “inactive” each time.

Take `O=c1[nH]cnc2nc[nH]c12`: the Potency result in assay [15], in assay [3], in assay [16], in assay [4], in [13] and in assay [6] was “inactive” in each case. The Potency result in assay [7], in assay [8], in [9], in [17], in assay [18] and in assay [14] was “inactive” in each case.

With `Cc1cc(O)c(C(C)(C)C)cc1Sc1cc(C(C)(C)C)c(O)cc1C`, the Potency in assay [11] was 3.46 µM (active); in assay [4], 9.75 µM (active); in [12], 4.36 µM (active); in assay [13], 7.75 µM (active); in assay [6] it was 17.3 µM (active); in assay [7], 21.8 µM (active). For the same molecule, the Potency in assay [8] is 8.62 µM (active); in assay [9], 2.73 µM (active); in assay [10] it was 12.3 µM (active); in assay [14], 12.3 µM (active).

In the case of `O=C(N/N=C/c1ccccc1O)c1ccncc1`, the results for the Potency in assay [2] and in assay [9] were 2.11 µM (active) and 23.7 µM (active), respectively. Further, the Potency result in [3], in assay [16], in assay [4], in [6], in [7] and in assay [8] was “inactive” in each case. Moreover, the Potency entry in assay [10] and in assay [14] was “inactive” each time.

Take `CCCN(CCC)c1c([N+](=O)[O-])cc(C(F)(F)F)c(N)c1[N+](=O)[O-]`: the Potency in assay [11] is 30.8 µM (active); in assay [3], 38.8 µM (active); in assay [12], 13.8 µM (active); in [6], 24.5 µM (active); in assay [7], 43.5 µM (active); in assay [8], 30.5 µM (active). Moreover, the figures for the Potency in assay [9], in assay [10] and in assay [14] were 21.6 µM (active), 13.8 µM (active) and 13.8 µM (active), respectively.

`CSc1ccc(/C=C2/C(C)=C(CC(=O)O)c3cc(F)ccc32)cc1`: the Potency result in [11], in assay [16], in assay [4], in assay [6], in [7] and in assay [8] was “inactive” in each case. For the same molecule, the Potency entry in assay [9] and in [10] was “inactive” in each case.

For `Nc1ccc2c3c(cccc13)-c1ccccc1-2`, the Potency in [11] was 49.5 µM (active). Further, the Potency result in assay [4], in assay [6], in assay [7], in [8], in assay [9] and in assay [10] was “inactive” each time.

For the molecule `Cc1cc(=O)oc2cc(N(C)C)ccc12`, the Potency result in assay [11], in assay [3], in assay [4], in assay [12], in assay [6] and in assay [7] was “inactive” each time. In addition, the Potency entry in assay [8], in assay [9] and in assay [10] was “inactive” in each case.
